Experimental data published in PubChem BioAssay (NCI).
This is part of a sample that, as a whole, favours compounds with a hit. Of some 79,000 tested, about 15% had one in any assay. Active and inactive are the calls of the source. Rule as the data show it: active = growth inhibition above about 70%; inactive = the rest.

Key:
[1] = NCI Yeast Anticancer Drug Screen. Data for the rad50 strain (AID 155);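 also: 0% = growth of vehicle-only cultures of the same strain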; details: S. cerevisiae rad50 strain growth inhibition, hits give high values
In short: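 Genetically altered yeast (DNA repair pathway); compound treatment; growth inhibition vs vehicle ctrl.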

[2] = NCI Yeast Anticancer Drug Screen. Data for the mec2-1 strain (AID 157); details: S. cerevisiae mec2-1 strain, hits give high values
In short: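 Readout is yeast growth inhibition, normalised to vehicle-treated controls, in the mec2-1 strain exposed to compound.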

[3] = NCI Yeast Anticancer Drug Screen. Data for the sgs1 mgt1 strain (AID 161);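 also: 0% = growth of cultures given vehicle only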; details: S. cerevisiae sgs1 mgt1 strain, hits give high values
In short: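 Yeast cells carrying a defined DNA-repair defect were exposed to test compounds. Growth inhibition was measured relative to vehicle-treated controls.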

[4] = NCI Yeast Anticancer Drug Screen. Data for the cln2 rad14 strain (AID 165);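 also: 0% = growth equal to vehicle treated cultures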; details: S. cerevisiae cln2 rad14 strain, hits give high values
In short: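 Relative to vehicle controls, growth inhibition of compound-treated cln2 rad14 yeast was recorded.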

[5] = NCI Yeast Anticancer Drug Screen. Data for the bub3 strain (AID 167); details: S. cerevisiae bub3 mutant strain, hits give high values
In short: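 Yeast carrying a defined mutation is treated with each compound, and growth is compared with that of vehicle-exposed cells to give inhibition.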

[6] = NCI Yeast Anticancer Drug Screen. Data for the mlh1 rad18 strain (AID 175); details: S. cerevisiae mlh1 rad18 strain growth inhibition, hits give high values
In short: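 Test agents were incubated with a yeast strain of defined genotype (DNA damage repair defect). Inhibition of growth was derived by comparison with vehicle-exposed cultures.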

[7] = at 5.0 µM (retest, dose inferred, filed as 0.5)
[8] = at 50.0 µM (retest, dose inferred, filed as 5.0)

Measured: growth inhibition

Cn1cc(NC(=O)c2cc(NC(=O)CCCCCCCC(=O)Nc3cc(C(=O)Nc4cc(C(=O)NCCC(=N)N)n(C)c4)n(C)c3)cn2C)cc1C(=O)NCCC(=N)N
inactive: [4]; [7] 28%
active: [1]; [7] 82% | [1]; [8] 96% | [1]; at 50.0 µM 86.8% | [2]; [7] 84% | [2]; [8] 98% | [2]; at 50.0 µM 89.8% | [3]; [7] 73% | [3]; [8] 98% | [3]; at 50.0 µM 90.2% | [4]; [8] 91% | [4]; at 50.0 µM 82% | [5]; [7] 88% | [5]; [8] 98% | [5]; at 50.0 µM 88.2% | [6]; [7] 85% | [6]; [8] 98% | [6]; at 50.0 µM 88.8%

CCC(c1cccc(O)c1)C(CC)c1cccc(O)c1 (stereo not given)
active: [3]; [8] 76% | [4]; [8] 74% | [5]; [8] 88% | [6]; at 50.0 µM 92.8%
inactive: [1]; [7] 28% | [1]; [8] 55% | [1]; at 50.0 µM 57.2% | [2]; [7] 19% | [2]; [8] 67% | [2]; at 50.0 µM 60.9% | [3]; [7] 51% | [3]; at 50.0 µM 39.4% | [4]; [7] 50% | [4]; at 50.0 µM 48.9% | [5]; [7] 59% | [5]; at 50.0 µM 66.3% | [6]; [7] 17% | [6]; [8] 55%

Clc1cc(Cl)c(NN=C(c2ccccc2)c2ccccc2)c(Cl)c1
active: [1]; [8] 97% | [1]; at 50.0 µM 99.5% | [2]; [8] 97% | [2]; at 50.0 µM 99.2% | [3]; [8] 98% | [3]; at 50.0 µM 99.7% | [4]; [8] 97% | [4]; at 50.0 µM 99.4% | [5]; [7] 87% | [5]; [8] 98% | [6]; [7] 72% | [6]; [8] 98% | [6]; at 50.0 µM 99.5%
inactive: [1]; [7] 37% | [2]; [7] 39% | [3]; [7] 57% | [4]; [7] 43% | [5]; at 50.0 µM 58.5%

COc1ccc(C(=O)CC2(O)C(=O)N(C)c3c(Cl)cc(Cl)cc32)cc1 (stereo not given)
active: [6]; at 50.0 µM 87.2%
inactive: [1]; [7] -1% | [1]; [8] 61% | [1]; at 50.0 µM 67.6% | [2]; [7] 3% | [2]; [8] 56% | [2]; at 50.0 µM 67.3% | [3]; [7] 4% | [3]; [8] 63% | [3]; at 50.0 µM 61.2% | [4]; [7] -2% | [4]; [8] 66% | [4]; at 50.0 µM 62% | [5]; [7] -2% | [5]; [8] 65% | [5]; at 50.0 µM 69% | [6]; [7] -2% | [6]; [8] 64%

N=C(/C(=C/c1ccccc1)c1ccccc1)c1ccccc1
active: [1]; [8] 78% | [1]; at 50.0 µM 97.6% | [2]; [8] 76% | [2]; at 50.0 µM 98.8% | [3]; [8] 98% | [3]; at 50.0 µM 98.5% | [4]; [8] 97% | [4]; at 50.0 µM 97.8% | [5]; [8] 98% | [5]; at 50.0 µM 98.7% | [6]; [8] 98% | [6]; at 50.0 µM 97.9%
inactive: [1]; [7] 5% | [2]; [7] 8% | [3]; [7] 6% | [4]; [7] -4% | [5]; [7] 25% | [6]; [7] 5%

COc1ccc2c(c1OC)C(C(Cl)(Cl)Cl)N1CCc3cc4c(cc3C1=C2)OCO4 (stereo not given)
active: [2]; [8] 71% | [2]; at 50.0 µM 74.5% | [3]; [8] 72% | [3]; at 50.0 µM 78.4% | [4]; [8] 80% | [4]; at 50.0 µM 80% | [5]; [8] 86% | [5]; at 50.0 µM 80.8%
inactive: [1]; [7] 15% | [1]; [8] 54% | [1]; at 50.0 µM 67.2% | [2]; [7] 7% | [3]; [7] 7% | [4]; [7] 33% | [5]; [7] 20% | [6]; [7] 11% | [6]; [8] 66% | [6]; at 50.0 µM 62.1%

C[N+](C)=c1ccc2nc3c(cc(NCCCNc4cc5oc6cc(=[N+](C)C)ccc-6nc5c5ccccc45)c4ccccc43)oc-2c1
active: [1]; [8] 79% | [1]; at 50.0 µM 75.8% | [2]; [8] 80% | [3]; [8] 70% | [5]; [8] 72% | [6]; [8] 74%
inactive: [1]; [7] -28% | [2]; [7] -7% | [2]; at 50.0 µM 51% | [3]; [7] -15% | [3]; at 50.0 µM 67.5% | [4]; [7] -29% | [4]; [8] 53% | [4]; at 50.0 µM 39.5% | [5]; [7] -18% | [5]; at 50.0 µM 64% | [6]; [7] -15% | [6]; at 50.0 µM 65.1%

NC(=S)N/N=C\c1nccc2c(C(F)(F)C(F)(F)C(F)(F)F)cccc12
inactive: [1]; [7] 26% | [1]; [8] 61% | [1]; at 50.0 µM 57.9% | [2]; [7] 39% | [2]; [8] 69% | [3]; [7] 39% | [3]; [8] 69% | [4]; [7] 10% | [4]; [8] 62% | [4]; at 50.0 µM 69.6% | [5]; [7] 11% | [6]; [7] 24% | [6]; [8] 69%
active: [2]; at 50.0 µM 74.5% | [3]; at 50.0 µM 74% | [5]; [8] 81% | [5]; at 50.0 µM 75.6% | [6]; at 50.0 µM 73.3%

N#C/C(=C\c1c(Cl)cccc1Cl)c1nc2ccccc2[nH]1
active: [1]; [8] 97% | [1]; at 50.0 µM 87.7% | [2]; [8] 99% | [2]; at 50.0 µM 90.2% | [3]; [8] 99% | [3]; at 50.0 µM 90.6% | [4]; [8] 98% | [4]; at 50.0 µM 88.9% | [5]; [8] 98% | [5]; at 50.0 µM 91.5% | [6]; [8] 98% | [6]; at 50.0 µM 88.8%
inactive: [1]; [7] 38% | [2]; [7] 22% | [3]; [7] 33% | [4]; [7] 23% | [5]; [7] 35% | [6]; [7] 42%

Nc1ncnc2c1c(-c1ccccc1)cn2-c1ccc(Cl)cc1
inactive: [1]; [7] 5% | [1]; [8] 26% | [1]; at 50.0 µM 22.2% | [2]; [7] 2% | [2]; [8] 10% | [2]; at 50.0 µM 15.5% | [3]; [7] 16% | [3]; [8] 61% | [4]; [7] 0% | [4]; [8] 17% | [4]; at 50.0 µM 42.8% | [5]; [7] 8% | [5]; [8] 5% | [5]; at 50.0 µM -17.4% | [6]; [7] 5% | [6]; [8] 23% | [6]; at 50.0 µM 14.8%
active: [3]; at 50.0 µM 71.8%
